# Tau fibril ThT: blocks human tau fibril formation measured by thioflavin T | Potency, µM (titrated, usually from 57.4 µM), inactives show top-dose activity, negative = inhibition, hits mostly inhibitors | recombinant tau K18 P301L, heparin-induced fibrillization, ThT fluorescence | P10636 | hit rate 2.1% among 270,000; also: nearly all actives have a fitted effect of over 55% in size
# Target sequence (P10636 561-689 P618L limits assumed): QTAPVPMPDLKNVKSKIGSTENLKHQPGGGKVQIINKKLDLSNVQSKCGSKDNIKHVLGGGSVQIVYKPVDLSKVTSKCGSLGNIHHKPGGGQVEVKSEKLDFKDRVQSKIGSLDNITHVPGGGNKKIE
#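 Recombinant human tau K18 fragment […] carrying P301L, 15 uM unlabeled plus 0.24 uM Alexa 594-labeled, was fibrillized with 20 uM heparin in 100 mM sodium acetate pH 7 for 6 hr at 37 C; 30 uM ThT fluorescence read after 1 hr.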
# Tau fibril FP: blocks human tau fibril formation measured by polarization; hit rate 0.39% among 280,000; Potency, µM (highest dose often 57.7 µM), without a hit: at the top dose activity, negative = inhibition, most hits filed as inhibitors; K18 P301L tau heparin fibrillization, Alexa594 FP, 6 h; also: nearly all actives have a fitted effect of over 55% in size
#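 Heparin (20 uM) drove fibril formation of recombinant tau K18 P301L, 15 uM unlabeled with 0.24 uM Alexa 594 label, for 6 hr at 37 C in 100 mM sodium acetate pH 7. Fluorescence polarization (555/632 nm) read 1 hr after 30 uM ThT.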
# NPSR antag: antagonists of human neuropeptide S receptor cAMP signaling. Potency, µM (doses to about 38.3 µM), without a hit: at the highest dose activity change, negative = inhibition, most hits filed as inhibitors. CHO-NPSR cells, cAMP TR-FRET, antagonist mode. AID 1461. Q6W5P4. hit rate 1% among 220,000; also: nearly all actives have a fitted effect of over 50% in size
# Target sequence (Q6W5P4 whole entry, looked up): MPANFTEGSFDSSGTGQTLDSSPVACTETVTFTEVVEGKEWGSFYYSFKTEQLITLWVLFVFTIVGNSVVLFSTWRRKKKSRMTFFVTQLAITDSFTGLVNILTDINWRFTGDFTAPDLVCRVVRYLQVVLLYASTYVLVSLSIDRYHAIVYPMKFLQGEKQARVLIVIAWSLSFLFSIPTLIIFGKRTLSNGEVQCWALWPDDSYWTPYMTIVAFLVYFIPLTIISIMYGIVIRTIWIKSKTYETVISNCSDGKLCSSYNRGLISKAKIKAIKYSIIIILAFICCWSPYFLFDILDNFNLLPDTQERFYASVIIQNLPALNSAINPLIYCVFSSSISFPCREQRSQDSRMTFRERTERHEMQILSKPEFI
# Tau fluor counter: counter-screen for tau fibril formation inhibitors | tau K18 P301L (four-repeat tau fragment) Alexa594 fluorescence, heparin fibrillization | Potency, µM (series often up to 57.7 µM), for the others: at the highest dose activity change, negative = decrease | hit rate 0.93% among 280,000; also: nearly all actives have a fitted effect of over 55% in size
#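 Human K18 P301L tau (15 uM unlabeled plus 0.24 uM Alexa 594-labeled, final) in 100 mM sodium acetate pH 7 was mixed with compound and 20 uM heparin and incubated 6 hr at 37 C.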
# Luc counter: blocks Kinase-Glo luciferase, a counter-screen artifact | Q27757 | Kinase-Glo luciferase, ATP luminescence, 8 min | Potency, µM (doses to about 38.3 µM), without a hit: at the top dose activity change, negative = inhibition, most hits filed as inhibitors | hit rate 0.28% among 200,000 | AID 1379; also: nearly all actives have a fitted effect of over 60% in size
#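 Luminescence was the read-out, taken after 8-minute incubation at ambient temperature. Luciferase turned over luciferin with 10 uM ATP in imidazole pH 7.2 buffer containing KCl, MgCl2, Tween 20 and BSA.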
# * marks the source's active call; other numbers are inactive results; ? = inconclusive; . = not tested or not shown; [ ] = another dose, or the depositor's remark. A selection: hits, their analogues and other compounds. The true share with any hit is near 3.3%. Calls follow the shape of the dose curve; as a rule, active = well fitted curve in the direction sought with a large enough effect; inconclusive = small, poorly fitted or top-dose-only effect, or another doubt; inactive = no such curve, though single readings can be large; an effect the other way counts as inactive or inconclusive. % is scaled to controls: 0 for no effect and ±100 for the full control effect; potency is read from the fitted curve at half-maximal effect.
SMILES,Tau fibril ThT,Tau fibril FP,NPSR antag,Tau fluor counter,Luc counter
O=C(O)CN1C(=O)/C(=C/c2ccc(SCc3ccccc3)o2)SC1=S,13µM*,-8%,17%,-11%,-3%
CS/C(=N\S(=O)(=O)c1ccc(Cl)cc1)c1ccccc1,-3%,-6%,2%[46.1 µM],-8%,8%
CCN(CC)c1nn2c(=O)c(C(=O)NCc3ccccc3Br)cnc2s1,-13%,-8%,.,-15%,.
COc1cc(/C=C2/SC(=S)N(CC3CCCO3)C2=O)ccc1O (stereo not drawn),14µM*,11%,-8%,11µM*[quencher],-10%
O=S(=O)(c1ccccc1)N1CCC2(CCCN(Cc3ccncc3)C2)CC1,.,.,.,.,-1%
COc1cccc(C(=O)C(C#N)=C(SC)SC)c1,25µM*,?,?,-19%,.
CC1=C(C(=O)Nc2ccc(Cl)cc2)C(c2ccccc2)n2ncc(C(=O)Nc3ccccc3)c2N1 (stereo not drawn),13%,?,.,-13%,.
Nc1cc(S(=O)(=O)Nc2ccc(Cl)cc2)ccc1N1CCOCC1,-15%,-13%,-9%,-14%,.
Cc1ccc(NC(=O)CSc2ncc3c(n2)-c2ccccc2N(Cc2cccc(F)c2)S3(=O)=O)cc1F,-1%,?,.,?,.
O=C(Nc1ccc(Br)cc1)c1ccc(F)c(S(=O)(=O)NC2CCCCCC2)c1,9%,?,.,?,.
O=C(COC(=O)c1ccccc1O)Nc1cc([N+](=O)[O-])ccc1Cl,-9%,-1%,-6%[7.67 µM],-14%,.
COc1ccc(NC(=O)/C(Cl)=C(/Cl)S(=O)(=O)Cc2ccccc2)cn1,7.1µM*,?,5µM*,-24%,0%
Cc1cc(=O)c2c(O)c3c(O)cc(=O)c4c3c3c(cc(O)c1c23)C(C)(C)C=4O,8.9µM*,-13%,.,?,-2%
Cc1ccc(S(=O)(=O)/N=C2/C=C(Sc3ncn[nH]3)C(=O)c3ccccc32)cc1,3.5µM*,14µM*,10µM*,?,-1%
Oc1ccc(/C=N/n2cc(-c3ccccc3)[nH]c2=S)cc1,10µM*,3%,-20%,?,1%
CC(C)c1ccc(S(=O)(=O)/N=C2/C=C(Sc3ncn[nH]3)C(=O)c3ccccc32)cc1,6%,-1%,10µM*,-2%,-8%
NS(=O)(=O)c1ccc(N/N=C/c2ccc(O)c(O)c2O)c([N+](=O)[O-])c1,2µM*,5µM*,15%,2µM*[quencher],.
COC(=O)c1c(-c2cccs2)csc1NC(=O)COc1ccc(C)cc1,?,-4%,.,-27%,.
Cc1cc(F)ccc1S(=O)(=O)Nc1ccccc1C(=O)Nc1ncn[nH]1,-13%,3%,-21%[46.1 µM],-15%,-2%
CC(C)N1CC=C2C(C#N)=C(N)C(C#N)(C#N)[C@H](c3ccoc3)[C@H]2C1,20µM*,?,-11%[46.1 µM],-25%,-4%
CCc1ccc(NC(=O)CC2C(=O)N(c3ccc(Cl)cc3)C(=O)N2Cc2ccco2)cc1 (stereo not drawn),-3%,?,.,?,.
Cc1ccc(N=Nc2ccc(N)cc2C)c(S(N)(=O)=O)c1,14µM*,15%,-1%,?,-3%[7.66 µM]
CC(=O)c1ccc(NS(=O)(=O)c2ccc3[nH]c4c(c3c2)CCCCCC4)cc1,6%,?,.,10µM*[quencher],.
COc1ccc(S(=O)(=O)NCC(c2cccs2)S(=O)(=O)c2ccccc2)cc1OC (stereo not drawn),-4%,-8%,.,-12%,.
CCC(=O)N1c2ccc(S(=O)(=O)CCC(=O)N3CCN(c4ccc(F)cc4)CC3)cc2CC1C (stereo not drawn),-17%,0%,.,-17%,.
SMILES,Tau fibril ThT,Tau fibril FP,NPSR antag,Tau fluor counter,Luc counter
Fc1ccc(N=C2NN=C(c3cc(F)ccc3F)CS2)cc1,13µM*,?,-50%,?,-1%
CCCCc1nc2ccc(S(=O)(=O)O)cc2[nH]1,7%,-3%,7%,8%,.
O=C(O)CCN1C(=O)/C(=C\c2ccncc2)SC1=S,-20%,2%,-15%,4%,-1%
Nc1cccc(Oc2ccc([N+](=O)[O-])cc2)c1,-1%,0%,2%,-5%,6%
COc1ccc(N2CSC3=C(C#N)C(c4cc(OC)ccc4OC)CC(=O)N3C2)c(OC)c1 (stereo not drawn),13µM*,28µM*,6%[46.1 µM],?,0%
NNC(=O)c1cc(-c2ccccc2)sc1N,7.9µM*,4%,0%[7.67 µM],?,.
CCOc1ccc(CNC(=O)C2CCCN(S(=O)(=O)c3ccc4c(ccn4C)c3)C2)cc1 (stereo not drawn),12%,3%,.,-3%,.
NC(=O)C1(NC(=O)[C@@H]2CC3(CC(c4cccc(NC(=O)c5cc([N+](=O)[O-])cc([N+](=O)[O-])c5)c4)=NO3)CN2C(=O)c2ccccc2)CC1 (stereo partly drawn),-13%,?,-6%[46.1 µM],25µM*[quencher],-4%
COC(=O)C1=C(C(=O)OC)[C@@H]2N(C)c3ccccc3[C@@]23C[C@@H](C(=O)OC)N(C(=O)c2ccc(Br)cc2)C3=N1,12%[11.5 µM],9%[11.6 µM],-21%,2%[11.6 µM],3%[7.66 µM]
O=C(OCn1ncc(Cl)c(Cl)c1=O)c1cccc(C(F)(F)F)c1,3%,6%,?,-3%,4%
Cc1nc(Nc2ccccc2)sc1-c1ccccc1,?,12%,-24%[46.1 µM],7.9µM*[quencher],.
O=C(Cc1ccccc1)NCC(=O)OCC(=O)c1ccc([N+](=O)[O-])cc1,?,?,8%,-8%,2%
C=C1C(=O)OC2C[C@@]3(C)CCCC(C)C3=CC12 (stereo partly drawn),-10%,3%,.,-9%,0%
COc1ccccc1Nc1nc(-c2ccc(F)cc2)c2c(n1)-c1ccccc1OC2,?,?,.,-29%,.
C/C(=N\Nc1nc2ccccc2s1)c1ccc2c(c1)OCO2,?,-1%,-12%,?,-3%
Cc1cc(OCc2nc3ccccc3s2)ccc1N,14µM*,-17%,6%,?,.
O=C(COc1ccc(F)cc1)NCC(c1ccc(Cl)cc1)N1CCCCC1 (stereo not drawn),11%,0%,.,4%,.
COC(=O)c1c(C)[nH]c(C=O)c1-c1ccccc1,-16%,7%,-8%,-11%,.
CCOC(=O)c1sc(N)c(C(=O)Nc2ccc(C)cc2C)c1C,.,.,.,.,-1%
CC(C)(C)c1ccc(OCc2ccc(C(=O)N/N=C/c3ccc(O)c(O)c3)cc2)cc1,?,14%,13µM*,16µM*[quencher],0%
CC1=C(C)/C(=N\OC(=O)/C=C/c2ccccc2)C=CC1=O,13µM*,?,?,-21%,-4%
O=Cc1cc(N=Nc2ccccc2Cl)ccc1O,13µM*,?,?,?,-1%
Cc1ccc(/C=C2\SC(=S)N(CC3CCCO3)C2=O)o1 (stereo not drawn),16µM*,?,?,-24%,.
CCNC(=O)c1c(NC(=O)c2nc(S(=O)(=O)CC)ncc2Cl)sc2c1CCCC2,6.3µM*,-16%,.,-27%,.
CS(=O)(=O)N1CCc2cc(C(=O)Nc3ccc(Cl)c(C(F)(F)F)c3)ccc21,17%,20µM*,.,?,.

# Screening data: PubChem BioAssay, National Center for Advancing Translational Sciences (NCATS)
